Assay results: PubChem BioAssay (Tox21)
Inconclusive results are not listed. Unmarked numbers belong to inactive results. Calls follow the shape of the dose curve; as a rule, active = well fitted activation curve with a large enough effect in the repeat runs; inconclusive = weak or mixed curves; inactive = no such curve, though single readings can be large or run the other way.
% is scaled to controls: 0 for no effect and ±100 for the full control effect.

Test: qHTS assay for small molecules that induce genotoxicity in human embryonic kidney cells expressing luciferase-tagged ATAD5 (AID 651632); also: nearly all actives have a fitted effect of over 15% in size
Conditions: HEK293T ATAD5-luciferase induction, 16 h; series mostly up to 83.3 µM; activation: at the top concentration
Procedure, shortened: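 Quantitative HTS in HEK293T expressing luciferase-tagged ATAD5, whose levels rise upon DNA damage. Exposure ran 16 hr at 37C and 5% CO2, with luminescence read 30 min after Amplite addition at room temperature.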
With `CCCC(C(=O)OCCN(CC)CC)(c1ccccc1)c1ccccc1` the “activation” value was -11.5%. For `O=C(CCCN1CC=C(n2c(=O)[nH]c3ccccc32)CC1)c1ccc(F)cc1`, the “activation” value was -7.01%. With `CN(C)CCC=C1c2ccccc2C=Cc2ccccc21` the “activation” value was -9.98%. With `N#CCc1ccc(Cl)cc1Cl` the “activation” value was 0.911%. With `CC(C)(c1ccccc1)c1ccccc1` the “activation” value was 2.07%. With `CCOc1ccc(Cc2nccc3cc(OCC)c(OCC)cc23)cc1OCC` the “activation” value was -7.53% [at 39.1 µM]. With `CCCCCCCCC(CCCCCC)C(=O)O` (configuration not stated) the “activation” value was -1.11%. For `Oc1c(I)cc(I)c2cccnc12`, the “activation” value was -8.86%. In the case of `CC(=O)NC1(c2cccc(F)c2)CCN(CC[C@@]2(c3ccc(Cl)c(Cl)c3)CN(c3ccccc3)C(=O)CO2)CC1`, the “activation” value is reported as -6.4%. In the case of `CC(=O)Oc1ccc([N+](=O)[O-])cc1CCl`, the “activation” value is reported as -2.16%. In the case of `C=C(C)C(=O)OCCOCCOC(=O)C(=C)C`, the “activation” value is reported as -3.37%. For `CC(=O)N/N=C/c1ccc([N+](=O)[O-])o1`, the “activation” value was -7.19%.
